Measured values taken from PubChem BioAssay AID489043 (National Center for Advancing Translational Sciences (NCATS), 2010).
Results filed as inconclusive are left out. Activity calls are given as the source filed them. Calls come from the whole dose curve; as a rule, active = well fitted activation curve with a large enough effect; inconclusive = small, poorly fitted or top-dose-only effect; inactive = flat fitted curve, though single readings scatter.

These compounds were tested against Relaxin receptor 2 (Homo sapiens) (UniProt Q8WXD0) (assay: qHTS Assay for Agonists of the Relaxin Receptor RXFP1: RXFP2 Hit Validation). Settings: HEK293 RXFP2 cAMP TR-FRET, 30 min; series mostly up to 115 µM.
In short: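 HEK293 cells expressing RXFP2, cultured 16-24 hr, treated 30 min at 37C with compounds plus PDE4 inhibitor Ro 20174. cAMP measured by HTRF TR-FRET; EC50 from Hill fits, normalized to buffer and 29 nM porcine relaxin.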
Note: nearly all actives have a fitted effect of over 65% in size.
Potency is the fitted concentration of half-maximal effect.

Sequence of Relaxin receptor 2 (Homo sapiens) (Q8WXD0 whole entry, looked up): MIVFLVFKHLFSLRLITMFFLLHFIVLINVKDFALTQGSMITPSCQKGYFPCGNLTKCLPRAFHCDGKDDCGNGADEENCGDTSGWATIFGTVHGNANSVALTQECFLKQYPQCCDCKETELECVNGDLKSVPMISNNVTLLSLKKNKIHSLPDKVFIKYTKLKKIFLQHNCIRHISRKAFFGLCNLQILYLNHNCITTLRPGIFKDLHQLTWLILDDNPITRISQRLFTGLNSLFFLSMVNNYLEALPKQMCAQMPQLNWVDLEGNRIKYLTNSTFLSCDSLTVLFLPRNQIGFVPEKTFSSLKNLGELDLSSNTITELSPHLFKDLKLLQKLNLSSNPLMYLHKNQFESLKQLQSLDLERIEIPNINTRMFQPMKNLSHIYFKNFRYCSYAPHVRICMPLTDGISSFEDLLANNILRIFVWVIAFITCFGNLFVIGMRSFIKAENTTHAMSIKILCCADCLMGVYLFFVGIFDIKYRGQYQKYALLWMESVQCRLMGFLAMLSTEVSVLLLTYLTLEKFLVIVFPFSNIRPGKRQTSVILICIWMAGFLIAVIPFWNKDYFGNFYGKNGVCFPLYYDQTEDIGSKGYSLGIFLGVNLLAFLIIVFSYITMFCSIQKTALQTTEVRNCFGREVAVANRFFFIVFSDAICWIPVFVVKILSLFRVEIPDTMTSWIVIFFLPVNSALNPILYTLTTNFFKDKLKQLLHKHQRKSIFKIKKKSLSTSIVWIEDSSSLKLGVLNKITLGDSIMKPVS

| Compound | Potency |
| --- | --- |
| Nc1ncnc2c1ncn2C1OC(CO)C(O)C1O (stereo not drawn) | 7.76 µM (active) |
| COC(=O)c1c(N2C(=O)CC(Sc3ncccc3C(=O)O)C2=O)sc(C)c1C (stereo not drawn) | inactive |
| CCN(CC)c1ccc(S(=O)(=O)N2CCOCC2)cc1NC(=O)CSc1nncn1C | 12.3 µM (active) |
| O=C(Nc1ccccc1C(=O)O)c1ccc(NC(=O)C2CC2)cc1 | inactive |
| CCOC(=O)CSc1nc(=O)n2cc(C)ccc2n1 | inactive |
| O=c1c2ccccc2cnn1Cc1n[nH]c(=S)n1-c1ccc(F)c(Cl)c1 | 15.5 µM (active) |
| O=C(NC1CCCCCC1)c1cc2c(=O)n3ccccc3nc2s1 | 38.9 µM (active) |
| CC1(C)Cc2c(sc3ncnc(NN)c23)CO1 | inactive |
| Cn1c2ccccc2c2nnc(SCC(=O)Nc3cccc(C(=O)O)c3)nc21 | 30.9 µM (active) |
| CCc1nnc(NC(=O)CSc2nc(C)nc3c2c(=O)n(C)c(=O)n3C)s1 | 10.9 µM (active) |
| NC(=S)c1cc2ccc(O)cc2oc1=O | 4.88 µM (active) |
| CC(=O)Nc1cccc(NC(=O)CSc2nc3c(c(=O)n(C)c(=O)n3C)n2C)c1 | 34.6 µM (active) |
| CCc1ccc(-c2nc3ccc(Br)cc3c(C(=O)O)c2C)s1 | 4.35 µM (active) |
| COc1ccc(/C=C2/SC(=O)N(CC(=O)Nc3cc(C)on3)C2=O)cc1OC | inactive |
| CC1(C)Cc2c(sc3c2c2ncnn2c2nnc(SCC(=O)NCc4ccco4)n32)CO1 | 7.76 µM (active) |
| CCCn1c(SCC(=O)Nc2ccc(NC(C)=O)cc2)nc2c1c(=O)n(C)c(=O)n2C | 34.6 µM (active) |
| CCOC(=O)c1sc(NC(=O)CCc2ccc(OC)cc2)nc1C | 17.3 µM (active) |

| Compound | Potency |
| --- | --- |
| CC[N+](CC)(CCCCS(=O)(=O)[O-])CCNP1(=O)C=C(c2ccccc2)OC(c2ccccc2)=C1 | 34.6 µM (active) |
| CCC(=O)Nc1ccc(-n2nnnc2SCC(=O)NNC(=O)c2ccco2)cc1 | inactive |
| Cn1c(N)c(C(=O)CSc2nn(-c3ccc(F)cc3)c(=S)s2)c(=O)n(C)c1=O | 21.8 µM (active) |
| CN1CCN(C(=O)CCc2nnc3ccc(N4CCC5(CC4)OCCO5)nn23)CC1 | inactive |
| Nc1ncnc2c1ncn2[C@@H]1O[C@H](COS(=O)(=O)O)[C@@H](O)[C@H]1O | 12.3 µM (active) |
| O=S(=O)(c1cccc(-c2cn3cccnc3n2)c1)N1CCOCC1 | 34.6 µM (active) |
| CCOc1ccc(NC(=O)CSc2ccc3nnc(-c4cccnc4)n3n2)cc1 | 34.6 µM (active) |
| O=C(Nc1ccccc1C(=O)N1CCOCC1)c1ccco1 | inactive |
| O=C(CCc1nnc2ccc(NCCCN3CCCC3=O)nn12)NCc1ccccc1Cl | inactive |
| O=C(CN1C(=O)c2cccc3cccc(c23)C1=O)NCCN1CCOCC1 | inactive |
| Nc1c(S(=O)(=O)O)cc(NC(=O)c2ccccc2)c2c1C(=O)c1ccccc1C2=O | inactive |
| Cc1cccc(C(=O)Nc2ccccc2C(=O)NCc2ccco2)c1 | inactive |
| COc1cccc(C(=O)CSc2nnc(-c3cc(OC)cc(OC)c3)o2)c1 | 10.9 µM (active) |
| COc1ccc(S(=O)(=O)N2CCOCC2)cc1NC(=O)CSc1ncnc2ccccc12 | 24.5 µM (active) |
| O=C(O)c1cc(-c2ccco2)nc2ccc(Br)cc12 | 17.3 µM (active) |
| Cc1ccc(C(=O)Nc2ccccc2C(=O)NCc2ccco2)cc1 | inactive |
